Pf Dd2 growth – blocks in vitro growth of P. falciparum Dd2 | hit rate 4.3% among 120,000 | P. falciparum Dd2 growth, SYBR Green, 72 h | Potency, µM (titrated, usually from 28.9 µM), without a hit: at the highest dose activity, negative = inhibition, usual class: inhibitors; active = well fitted inhibition curve with a large enough effect;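 also: plate controls were DMSO vehicle for no effect and reference drug for full effect; nearly all actives have a fitted effect of over 65% in size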
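Readout: SYBR Green fluorescence, 485 nm excitation, 535 nm emission, after ~16 h lysis at 37C. Before that, Dd2-infected red cells (2.5% hematocrit) grew 72 h with compound, 29 uM top final concentration.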
Starred values were filed as active, the others as inactive; [ ] = remark or other dose. Many of the other results were omitted from the sample, so hits are more common in it than they were. Potency is read from the fitted curve at half-maximal effect.

For CCC(C(=O)Nc1cc(-c2nc3cccnc3s2)ccc1C)c1ccccc1 (centres undefined) the results were Pf Dd2 growth 10µM*.
For CCC(CC)c1cc([C@H]2CN3CC[C@H]2C[C@@H]3CNC(=O)c2ccc(N(C)C)cc2)nc(-c2ccncc2)n1 the results were Pf Dd2 growth -16.2%.
`CCC1c2nccn2CCCN1C(=O)c1ocnc1C` (centres undefined) gave Pf Dd2 growth 8.6%.
Screening COc1ccc(C(=O)NCCn2cc(SCc3cc(C)ccc3C)c3ccccc32)cc1 returned Pf Dd2 growth -17.8%.
Cc1n[nH]c(C)c1CNC(=O)CCC[C@@H]1[C@H]2CCCN3CCC[C@@H](CN1Cc1ccccc1)[C@@H]23 was read as Pf Dd2 growth -12.4%.
`CNC(=O)[C@@H](C1CCCCC1)N1CCC[C@H]1C(=O)N1CCN(CCOC)CC1` gave Pf Dd2 growth 39.1%.
For CN(Cc1cnc2ccccc2c1)C(=O)c1ccc(CCC(C)(C)O)cc1 the results were Pf Dd2 growth -29.5%.
`CCCNC(=O)C1C(c2ccc(NC(=O)c3ccco3)cc2)OC(=O)N1Cc1ccccc1` (centres undefined) gave Pf Dd2 growth inactive.
Screening CCN(CC)CCSc1nnc2c3cc(F)ccc3n(CC)c2n1 returned Pf Dd2 growth -15.3%.
Cc1nc(-c2cccs2)cc([C@H]2CN3CC[C@H]2C[C@@H]3CNC(=O)c2ccco2)n1 was read as Pf Dd2 growth inactive.
Cc1ccc(-c2nc(CNC(=O)C3(N)CC3)[nH]c2-c2ccccn2)cc1 was read as Pf Dd2 growth -19.4%.
Screening CC(C)NC(=O)C1CCc2nnc(C3CCN(C(=O)Nc4ccc(Cl)cc4)CC3)n21 (centres undefined) returned Pf Dd2 growth -0.1%.
CCOC(=O)c1cc(-c2ccc(C)cc2)n(CC(=O)Nc2cc(C)ccc2C)c1C was read as Pf Dd2 growth 2.6%.
NC(=O)C1CCN(C(=O)c2ccc3c(c2)N(Cc2cccc(Cl)c2)C(=O)c2ccccc2S3(=O)=O)CC1 was read as Pf Dd2 growth 21.9%.
For CCC(CC)c1cc([C@H]2CN3CC[C@H]2C[C@@H]3COC(=O)Nc2ccccc2)nc(-c2ccncc2)n1 the results were Pf Dd2 growth -13.5%.
`O=C(O)CCC(=O)N1CCCC2(Cc3ccccc3N(C(=O)C3CCCC3)C2)C1` (centres undefined) gave Pf Dd2 growth 6.1%.
NC(=O)[C@@H]1CCCN1CC[C@H]1CN(S(=O)(=O)c2ccccc2)CC[C@H]1CC(=O)O was read as Pf Dd2 growth 17.1%[44.1 µM].
COc1cc2c(cc1Oc1ccccc1)NC(=O)C21CCN(c2ncccn2)CC1 was read as Pf Dd2 growth -5.8%[44.1 µM].
COc1ccc(NC(=O)c2ccc3c(c2)N(Cc2cccc(Cl)c2)C(=O)c2ccccc2S3(=O)=O)cc1Cl was read as Pf Dd2 growth 7.94µM*.
CNC(=O)CN(C)C(=O)[C@H]1CN(Cc2ccccc2)C[C@H]1C(=O)O was read as Pf Dd2 growth -16.4%.
`CCOC(=O)C1CCCN(c2c(C(=O)c3ccc(C)cc3)cnc3ccc(OCC)cc23)C1` (centres undefined) gave Pf Dd2 growth 11.2µM*.
For CCCN1CCN(c2cc3c(cc2F)c(=O)c(S(=O)(=O)c2ccc(CC)cc2)cn3CC)CC1 the results were Pf Dd2 growth 10µM*.
Screening O=C(COc1ccccc1)NCCC1CCN(C(=O)Nc2ccccc2)CC1 returned Pf Dd2 growth 11.2µM*.
CN1CCN(Cc2nc(C3(O)CCN(C4CCCC4)CC3)cs2)CC1 was read as Pf Dd2 growth 4.4%[44.1 µM].
Screening Cc1nc(C2CCCC2)cc([C@H]2CN3CC[C@H]2C[C@@H]3CNC(=O)c2ccco2)n1 returned Pf Dd2 growth inactive.
Cc1nc(-c2cccs2)cc([C@H]2CN3CC[C@H]2C[C@@H]3CNC(=O)N2CCOCC2)n1 was read as Pf Dd2 growth inactive.
For CCOc1ccc(Nc2c(S(=O)(=O)c3ccc(C)cc3)cnc3ccccc23)cc1 the results were Pf Dd2 growth -13.6%.
Screening O=C(c1ccncc1)N1CC[C@H]2COC(=O)N2c2cc(F)ccc2C1 returned Pf Dd2 growth 18.1%[44.1 µM].
O=C(Nc1cccc(Cl)c1)N1CC(n2cc(COc3ccccc3)nn2)C1 was read as Pf Dd2 growth 7.94µM*.
`COc1ccc(C)cc1NS(=O)(=O)c1cc2c3c(c1)CC(=O)N3CCC2` gave Pf Dd2 growth 18.7%.
CCc1ccc(-c2nn(CC(=O)NCc3ccccc3)c3c2cnc2ccc(F)cc23)cc1 was read as Pf Dd2 growth -1.0%.
Screening CCOc1ccccc1NC(=O)CN1C(=O)C(=O)c2ccccc21 returned Pf Dd2 growth 157.7%[5.79 µM].
COc1ccc(-c2cc([C@H]3CN4CC[C@H]3C[C@@H]4CNC(=O)c3ccco3)n(C)n2)cc1 was read as Pf Dd2 growth -14.2%[44.1 µM].
`CC(=O)c1c(C)nn(CC(=O)NCc2c(C)ncc3c2CCNC3)c1C` gave Pf Dd2 growth -1.4%.

Screening results deposited in PubChem BioAssay by National Center for Advancing Translational Sciences (NCATS).
